From the antibiotic and cytotoxicity screens of Wong et al. (2023)
In all, about 39,000 compounds went through this assay and about 500 (1.3%) were called active. What follows is part of a selection rich in actives, with near analogues and random picks from the rest.

The molecules below were run on S. aureus RN4220 (assay: growth inhibition call (relative growth <= 0.2)). Settings: 50 µM.

| SMILES | growth inhibition call |
| --- | --- |
| C[C@H](CO)N1C[C@H](C)[C@@H](CN(C)S(=O)(=O)c2cccs2)OCCCC[C@H](C)Oc2ccc(NC(=O)Nc3cccc4ccccc34)cc2C1=O | inactive |
| CO[C@@]1(NC(=O)[C@@H](C(=O)O)c2ccc(O)cc2)C(=O)N2C(C(=O)O)=C(CSc3nnnn3C)CO[C@@H]21 | inactive |
| C[C@@H]1CN([C@H](C)CO)S(=O)(=O)c2ccc(C#CCN(C)C)cc2O[C@@H]1CN(C)Cc1ccccn1 | inactive |
| Cc1cc(C(=O)Nc2cccc3c2O[C@@H](CN(C)Cc2ccncc2)[C@@H](C)CN([C@@H](C)CO)C3=O)n(C)n1 | inactive |
| CC(C)(O/N=C(\C(=O)N[C@@H]1C(=O)N2C(C(=O)O)=C(C[n+]3ccccc3)CS[C@H]12)c1csc(N)n1)C(=O)O | inactive |
| CN1CCC(=C2c3ccccc3Sc3ccccc32)CC1.O=C(O)C=CC(=O)O | inactive |
| CCC(=O)NC[C@H](Cc1ccc(OCCc2nc(-c3ccccc3)oc2C)cc1)N/C(C)=C\C(=O)c1ccc(C(F)(F)F)cc1 | inactive |
| Clc1ccc(C(Cn2ccnc2)OCc2ccsc2Cl)c(Cl)c1 (configuration not stated) | active |
| NNC(=O)c1ccccc1O | inactive |
| CCCCCCCCCCCCCCCC(=O)OC1C(SC)OC(C(NC(=O)C2CC(CCC)CN2C)C(C)Cl)C(O)C1O.Cl (configuration not stated) | inactive |
| C[C@@H]1CCCCO[C@@H](CN(C)C(=O)Nc2ccccc2)[C@@H](C)CN([C@H](C)CO)C(=O)c2cc(NC(=O)CCC(F)(F)F)ccc2O1 | inactive |
| CN1CCN(C(=O)C[C@H]2CC[C@H]3[C@@H](COc4ccc(NC(=O)c5cscn5)cc4C(=O)N3C)O2)CC1 | inactive |
| C[C@H]1CN([C@@H](C)CO)C(=O)c2cc(NC(=O)Nc3ccc(C(F)(F)F)cc3)ccc2O[C@H]1CN(C)Cc1ccc(C(=O)O)cc1 | inactive |
| CO[C@H](CN(C)C(=O)Nc1ccc(C(F)(F)F)cc1)[C@@H](C)CN(Cc1ccccc1Cl)[C@H](C)CO | inactive |
| COc1ccc2c3c([nH]c2c1)[C@@H](CO)N(Cc1ccc(cc1)Cl)C[C@]13CCN(CC1)Cc1ccccc1 | inactive |
| CC(C)NC(=O)Nc1ccc2c(c1)C(=O)N([C@H](C)CO)C[C@H](C)[C@H](CN(C)Cc1ccc(C(=O)O)cc1)O2 | inactive |
| CCCN(C)C[C@H]1OCCCC[C@@H](C)Oc2ccc(NC(=O)Nc3ccc(F)cc3)cc2C(=O)N([C@H](C)CO)C[C@@H]1C | inactive |
| CCCCCCCCCCCCC[N+](C)(C)Cc1ccccc1 | active |
| N[C@@H](C(=O)N[C@@H]1C(=O)N2C(C(=O)O)=C(Cl)CS[C@H]12)c1ccccc1 | active |
| CCC1OC(=O)CC(O)C(C)C(OC2OC(C)C(OC3CC(C)(O)C(O)C(C)O3)C(N(C)C)C2O)C(CC=O)CC(C)C(=O)C=CC(C)=CC1COC1OC(C)C(O)C(OC)C1OC.O=C(O)C(O)C(O)C(=O)O (configuration not stated) | active |
| O=C([O-])c1ccccc1-c1c2cc(I)c(=O)c(I)c-2oc2c(I)c([O-])c(I)cc12.[Na+].[Na+] | active |
| CN(CC(=O)O)S(=O)(=O)c1ccc(F)cc1 | inactive |
| CCOC(=O)c1cc2c(c(-c3ccccc3)n1)[C@@H](CCO[Si](C)(C)C(C)(C)C)N(S(=O)(=O)C(C)(C)C)C2 | inactive |

| SMILES | growth inhibition call |
| --- | --- |
| C[C@H]1CC[C@@H]2N(C1)C[C@@H]1[C@H]([C@@H](O)[C@H](O)[C@]3(O)[C@H]1C[C@@]14O[C@]5(O)[C@@H](C[C@@H](O)[C@@H]31)[C@]4(C)CC[C@@H]5O)[C@]2(C)O | inactive |
| C[C@@H]1CN([C@@H](C)CO)C(=O)c2cc(NC(=O)c3ccncc3)ccc2O[C@@H](C)CCCCO[C@@H]1CN(C)S(=O)(=O)c1cn(C)cn1 | inactive |
| C[C@H](CO)N1C[C@H](C)[C@H](CN(C)C(=O)Nc2ccc3c(c2)OCO3)Oc2ncc(C#CC(C)(C)O)cc2C1=O | inactive |
| CNC[C@@H]1Oc2ccc(NS(=O)(=O)c3cn(C)cn3)cc2C(=O)N([C@@H](C)CO)C[C@@H]1C | inactive |
| CCCN(C)C[C@@H]1OCCCC[C@@H](C)Oc2ccc(NC(=O)Nc3ccc(C(F)(F)F)cc3)cc2C(=O)N([C@H](C)CO)C[C@@H]1C | inactive |
| Cc1ccc(S(=O)(=O)N(C)C[C@H]2Oc3ccc(NS(=O)(=O)c4c(C)noc4C)cc3CC(=O)N([C@@H](C)CO)C[C@H]2C)cc1 | inactive |
| N[C@@]1(C(=O)O)CO[C@H]2[C@H](C(=O)O)[C@H]21 | inactive |
| C[C@@H]1CN([C@H](C)CO)C(=O)c2cc(NC(=O)C3CCCCC3)ccc2O[C@@H](C)CCCCO[C@@H]1CN(C)C(=O)Nc1ccccc1 | inactive |
| C[C@@H]1CN([C@@H](C)CO)C(=O)c2cc(NS(C)(=O)=O)ccc2O[C@@H](C)CCCCO[C@H]1CN(C)S(=O)(=O)c1cn(C)cn1 | inactive |
| COc1cccc(NC(=O)C[C@H]2CC[C@@H]3[C@@H](COc4ccc(NC(=O)C5CCOCC5)cc4C(=O)N3C)O2)c1 | inactive |
| Cc1ccc(S(=O)(=O)Nc2ccc3c(c2)C(=O)N([C@@H](C)CO)C[C@H](C)[C@@H](CN(C)Cc2ccc(C(F)(F)F)cc2)OCCCC[C@H](C)O3)cc1 | inactive |
| CC(C)(Sc1cc(C(C)(C)C)c(O)c(C(C)(C)C)c1)Sc1cc(C(C)(C)C)c(OC(=O)CCC(=O)O)c(C(C)(C)C)c1 | inactive |
| C[C@H](O)C#Cc1cnc2c(c1)C(=O)N([C@@H](C)CO)C[C@@H](C)[C@H](CN(C)Cc1cncnc1)O2 | inactive |
| CO[C@@H]1CN(C)C(=O)c2ccc(NC(=O)Nc3cccc(F)c3)cc2OC[C@H](C)N(C(=O)Nc2c(C)noc2C)C[C@H]1C | inactive |
| COc1ccc(NC(=O)N(C)C[C@H]2OCCCC[C@H](C)Oc3ccc(NS(=O)(=O)c4ccc(C)cc4)cc3C(=O)N([C@@H](C)CO)C[C@@H]2C)cc1 | inactive |
| NCc1ccccc1CC(=O)NC1C(=O)N2C(C(=O)O)=C(CSc3nnnn3CC(=O)O)CSC12 (configuration not stated) | active |
| CCCCCc1c2c(cc(O)c1C(=O)O)OC(=O)c1c(cc(OC)cc1C(=O)CCCC)O2 | active |
| CC(=O)N1[C@H](CNC(=O)CN2CCOCC2)[C@H](c2ccccc2)[C@@H]1CO | inactive |
| COc1ccc(S(=O)(=O)N(C)C[C@H]2OCCCC[C@@H](C)Oc3ccc(NC(=O)Nc4c(C)noc4C)cc3C(=O)N([C@@H](C)CO)C[C@@H]2C)cc1 | inactive |
| Cc1ccc(S(=O)(=O)N(C)C[C@H]2Oc3c(NC(=O)C4CC4)cccc3C(=O)N([C@@H](C)CO)C[C@@H]2C)cc1 | inactive |
| Cc1noc(C)c1NC(=O)Nc1ccc2c(c1)C(=O)N([C@@H](C)CO)C[C@@H](C)[C@H](CN(C)C(=O)Nc1ccc(C(F)(F)F)cc1)O2 | inactive |
| O=C(O)c1ccc(S(=O)(=O)N(Cl)Cl)cc1 | inactive |
| Cc1cn([C@@H]2C[C@H](O)[C@@H](CO)O2)c(=O)[nH]c1=O | inactive |

| SMILES | growth inhibition call |
| --- | --- |
| COc1ccccc1CNC(=O)C[C@H]1CC[C@@H]2[C@H](COC[C@H](O)CN2C(=O)Nc2ccc(Cl)cc2)O1 | inactive |
| COc1ccc(CN(C)C[C@@H]2Oc3ccc(NC(=O)Nc4ccc(C(F)(F)F)cc4)cc3C(=O)N([C@H](C)CO)C[C@@H]2C)cc1 | active |
| CS(=O)(=O)N1C[C@@H](O)COC[C@H]2O[C@H](CC(=O)NCc3ccccc3)CC[C@@H]21 | inactive |
| CC(=O)Oc1cccc(O)c1 | inactive |
| O=C(Nc1cc(Cl)ccc1Cl)c1cc(Br)ccc1NS(=O)(=O)c1ccc(Cl)c([N+](=O)[O-])c1 | active |
| O=c1cc(-c2ccccc2)oc2cc(O)ccc12 | inactive |
| C[C@H](CO)N1C[C@H](C)[C@@H](CN(C)Cc2ccc3c(c2)OCO3)Oc2c(NC(=O)c3ccncc3)cccc2C1=O | inactive |
| CC(C)(c1cc(Br)c(O)c(Br)c1)c1cc(Br)c(O)c(Br)c1 | active |
| C[C@@H]1CN([C@@H](C)CO)C(=O)c2cccc(NC(=O)Nc3ccc(C(F)(F)F)cc3)c2O[C@H]1CN(C)C(=O)Nc1ccc2c(c1)OCO2 | inactive |
| CC(C)c1ccc(N2C=Nc3ccc(C(C)C)cc3C2)cc1 | active |
| O=C(O)c1ccnc(N2CC(O)(c3ccc(OCc4c(-c5c(Cl)cccc5Cl)noc4C4CC4)cc3Cl)C2)c1 | inactive |
| O=C(N/N=C/c1ccc(CO)o1)c1ccccn1 | inactive |
| O=C(N[C@H]1C=C[C@H](CC(=O)N2CCOCC2)O[C@@H]1CO)c1ccccn1 | inactive |
| CCCC[P+](CCCC)(CCCC)Cc1ccc(NC(=O)[C@H](Cc2ccc3ccccc3c2)N/C(=N/C2CCCCC2)NC2CCCCC2)cc1 | active |
| NC[C@H]1O[C@H](O[C@H]2[C@H](O)[C@@H](O[C@H]3O[C@H](CO)[C@@H](O)[C@H](N)[C@H]3O)[C@H](N)C[C@@H]2N)[C@H](N)[C@@H](O)[C@@H]1O | inactive |
| COC(=O)c1c2oc(c1C(=O)OC)C(=O)N(C)Cc1cn(nn1)C[C@@H](C)NC(=O)N[C@H](CO)CC2 | inactive |
| Cc1noc(C)c1NC(=O)N(C)C[C@@H]1OCCCC[C@@H](C)Oc2ccc(NC(=O)Nc3ccc(F)cc3)cc2C(=O)N([C@@H](C)CO)C[C@H]1C | inactive |
| CO[C@@H]1CN(C)C(=O)c2ccc(NC(=O)Nc3cccc(Cl)c3)cc2OC[C@@H](C)N(C(=O)Nc2c(C)noc2C)C[C@H]1C | inactive |
| O=C1O[C@H](c2ccccc2)[C@H](c2ccccc2)N2[C@H]1[C@@H](C(=O)O)[C@]1(C(=O)Nc3ccc(C#CC4=CCCCC4)cc31)[C@H]2c1ccc(O)cc1 | active |
| COc1ccc2c3c(n(c2c1)C)[C@H](CO)N(CC1CCOCC1)C[C@]13CN(C1)C(=O)Cc1cccnc1 | inactive |
| Oc1c(Cl)cc(Cl)c(Cl)c1Cc1c(O)c(Cl)cc(Cl)c1Cl | inactive |
